Measured values as given in PubChem BioAssay AID652015 (National Center for Advancing Translational Sciences (NCATS), 2013).
Inconclusive results are not listed. Activity calls are given as the source filed them. The call rests on the fitted dose curve; in most records, active means well fitted inhibition curve with a large enough effect; inconclusive means small, poorly fitted or top-dose-only effect; inactive means no such curve, though single readings can be large or run the other way.

biological target: Coelenterazine h 2-monooxygenase (Renilla reniformis) (UniProt P27652); experiment: qHTS Assay for Inhibitors of Sea Pansy Luciferase from the GSK Published Protein Kinase Inhibitor Set; details: purified Renilla luciferase, luminescence; series mostly up to 57.5 µM
Summary of the method: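 Purified R. reniformis luciferase (1 nM final) with 5 uM coelenterazine h in 50 mM Tris acetate pH 7.5, 100 uM NaCl, 0.01% Tween-20, 0.05% BSA. A titration, about 60 uM to 300 pM; luminescence read after about 2 min.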

Chain of Coelenterazine h 2-monooxygenase (Renilla reniformis) (P27652 whole entry, looked up): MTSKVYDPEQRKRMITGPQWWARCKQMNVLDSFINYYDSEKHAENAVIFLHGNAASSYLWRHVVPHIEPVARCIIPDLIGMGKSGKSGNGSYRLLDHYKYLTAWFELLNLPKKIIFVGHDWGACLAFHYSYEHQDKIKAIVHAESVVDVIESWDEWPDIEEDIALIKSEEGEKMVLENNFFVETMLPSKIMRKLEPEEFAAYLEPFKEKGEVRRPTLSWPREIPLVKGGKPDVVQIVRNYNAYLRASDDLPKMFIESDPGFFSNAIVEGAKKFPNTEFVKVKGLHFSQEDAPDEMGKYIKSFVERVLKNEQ

Potency, inactive:
O=C(OC1CNC(C#Cc2cc3ncnc(Nc4ccc5c(ccn5Cc5cc(F)ccc5F)c4)c3s2)C1)N1CCOCC1 (centres undefined)
Cc1ccc2[nH]c(O)c(N=Nc3ccc(S(N)(=O)=O)cc3)c2c1
NS(=O)(=O)c1ccc(N=Nc2c(O)[nH]c3ccc(C(=O)NCc4ccncc4)cc23)cc1
COc1cccc(-n2ncc3c(NN=Cc4ccc(S(C)(=O)=O)cc4)ncnc32)c1
NC(=O)c1cc(-c2ccc(F)cc2)cc(-c2ccncc2)c1N
CC(C)c1ccc2c(N=Nc3ccc(S(N)(=O)=O)cc3)c(O)[nH]c2c1
COc1cc2ncnc(Nc3ccc(C)c(O)c3)c2cc1OC
COc1ccc2ncn(-c3cc(OC(C)c4ccccc4Cl)c(C(N)=O)s3)c2c1 (centres undefined)
COC(=O)Nc1nc2ccc(Sc3ccc(NC(=O)Nc4cc(C(F)(F)F)ccc4F)cc3)cc2[nH]1
CC(C)(C)c1ccc(Oc2nccc(-c3c(-c4ccc(F)cc4)ncn3C3CCNCC3)n2)cc1
Fc1cccc(COc2ccc(Nc3ncnc4sc(-c5cccs5)cc34)cc2Cl)c1
COc1cc2c(cc1Nc1nc(Nc3ccsc3C(N)=O)c3cc[nH]c3n1)N(C(=O)CN(C)C)CCC2(C)C
NC(=O)Cc1ccccc1Oc1nccc(-c2c(-c3ccc(F)cc3)ncn2C2CCNCC2)n1
CC(=Nc1ccc(S(N)(=O)=O)cc1)c1c(O)[nH]c2ccccc12
COc1cc(Nc2ncc(-c3ccccc3)o2)cc(OC)c1OC
COc1cc2ncn(-c3cc(OCc4ccccc4Cl)c(C(N)=O)s3)c2cc1OC
FC(F)(F)c1ccc(-c2nn3ncccc3c2-c2ccnc(Nc3ccc4c(c3)OCCO4)n2)cc1
CC1=C(C(=O)Nc2ccc3[nH]ncc3c2)C(c2ccc3ccccc3c2)CC(=O)N1 (centres undefined)
COc1cc2ncn(-c3cc(OCc4ccccc4C(F)(F)F)c(C(C)=O)s3)c2cc1OC
COc1ccc(COc2ccc(Cc3cnc(N)nc3N)cc2OC)cc1
COc1cc(C=NNc2ncnc3c2cnn3-c2ccccc2)ccc1O
CC(C)(CO)CNC(=O)c1ccc2[nH]c(O)c(N=Nc3ccc(S(N)(=O)=O)cc3)c2c1
CCc1nccc2c1nc(-c1nonc1N)n2CC
CCn1c(-c2nonc2N)nc2cnc(Oc3cccc(NC(=O)c4ccc(OCCN5CCOCC5)cc4)c3)cc21
Fc1cccc(COc2ccc(Nc3ncncc3C#Cc3ccccc3)cc2Cl)c1
CS(=O)(=O)CCN(CC#N)Cc1ccc(-c2ccc3ncnc(Nc4ccc(OCc5cccc(F)c5)c(Cl)c4)c3c2)o1
CN1CCC(n2cnc(-c3ccc(F)cc3)c2-c2ccnc(N)n2)CC1
CS(=O)(=O)Nc1ccc(-c2cc(-c3ccccc3)cc(C(N)=O)c2N)cc1
Oc1[nH]c2ccccc2c1C=Nc1ccc(-n2cncn2)cc1
CN(C)CCCNc1nccc(-c2c(-c3ccc(F)cc3)nn3cc(C(F)(F)F)ccc23)n1
COc1ccc(-c2nn3ncccc3c2-c2ccnc(Nc3cccc(C(F)(F)F)c3)n2)cc1
COc1cccc(-n2nc(C)c3c(NN=C(C)c4ccncc4)ncnc32)c1
N#Cc1ccc2c(-c3ccnc(NC4CC4)n3)c(-c3ccc(F)cc3)nn2c1
CN1CCC(n2cnc(-c3ccc(F)cc3)c2-c2ccnc(NCCO)n2)CC1
Cc1ccc(Nc2ccnc(Nc3cccc(C(N)=O)c3)n2)cc1O
FC(F)(F)c1cccc(-c2nn3ncccc3c2-c2ccnc(Nc3ccc4c(c3)OCCO4)n2)c1
COC(=O)Nc1nc2ccc(Oc3ccc(NC(=O)Nc4cc(C(F)(F)F)ccc4F)cc3)cc2s1
CN(C)CCNC(=O)Nc1ccc(N(C)c2ccnc(Nc3ccc(CS(C)(=O)=O)cc3)n2)cc1
Fc1ccc(-c2c(-c3ccncc3)nc3n2CCS3)cc1
